# Source: the supplement of paper PMC6555819
# System: PPARg:RXRa DBDmut IVT, anti-RXR (DBD mutation: RXRa K156A/R161A, NR concentration 270 nM, RXRa partner concentration 90 nM)
# Assay: PBM binding z-score (relative to random genomic background probes); higher = stronger binding; sequences stand for … in GC…GCGATTGACAGCGTAGAATGAAGG
# Method in brief: (§1)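 Probes were double-stranded and carried 34-nt variable regions with direct-repeat seeds, single-nucleotide variants, half-site ablations and random human genomic background sequences, printed on custom Agilent 4×180K protein-binding microarrays. Arrays were incubated 1 h with ligand-free nuclear receptor dimers in PBS pH 7.4, 2% milk, 0.02% Triton X-100, 1 mM DTT, 0.2 mg/mL BSA and 0.4 mg/ml salmon testes DNA. Antibodies against each partner (one per run) detected binding, and scanned fluorescence was regression-normalized. Binding z-scores use the random background probes as reference.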
row,Sequence,PBM binding z-score
1,ATCGAAAGGTCGACGAGGTGAATATACACCGTTT,0.98
2,CGTCCTAGGTCAAGGTCAGTGAAAGAGACTCGAA,3.53
3,CTCGAAAGGTCGTGCTCAGGTGAGCATACCAAAC,0.762
4,ATCGAAAGGTCGAAGGTGAGTATACCCACCCGAA,0.0439
5,CCGGCTGGGGCAGAAAGGTTACCATACCATCCGG,-0.851
6,AGAATGAGGTTATTAAGACCAGGGAATTGCGGTC,2.67
7,ATCGAACGGTCGAAGGTGAGTATACCCACCCGAA,-0.97
8,CATACAGGGTCAGCTAGGCAAGAGTAGGGACGGC,0.883
9,AGAATGAGGTTAAGATCAGGGAAACAGAATACAT,2.82
10,ACAGACAGGTGAGGGAAGGTAACTCAGCTGGACG,0.476
11,GCTAGTTGGTCAGTAGAAGGTCACACACCGGTCG,1.12
12,CCAGACAGGTGAGAAGGCAACTCAGCCTCGATTA,0.42
13,ATCTCTAGGTAAAGTTCCGTGAAAGATCGATAGA,2.64
14,TCTAGTTGGTCACGGAGGTCACGCACGACGGGTA,2.9
15,TTACCATGGTGAAAGGTCGTTGATGCACGCCTTG,0.72
16,CGAACTAGGTCATTGACAGGACATTGAATAGTAA,8.1
17,GGAACGAGGGCAAGTAGATAGCAGAGTTTGATGG,3.61
18,AGAACGAGGGCACGCTGAGTTGATCGCAGAGTAG,4.59
19,CATCCAGGGTCAGCTAGGCCAGAGTAGGGACGGC,0.695
20,CCGAGTAGGTTATGGGGAATTCAGGCAACGGTGA,3.51

row,Sequence,PBM binding z-score
1,ACTCGGAGGACAAAGGTCGGAGCTACGCCAGTGA,-0.0622
2,GGAACGAGGGCAAAGTTGACAGCATCTGTCGACG,4.28
3,TCTTGTTGATCAAGCAGGTTAAGAAAGCCTGAGT,1.34
4,CCGAGTAGGTTATGGGGCCTTCAGGCAACGGTGA,3.11
5,TCTCGGAGGACGCGAAAGGTCAGAGCTCGACATC,0.887
6,TAGCCTAGGTCAGATTGGGCCAGTATACGCTATA,0.821
7,GATATTAGTTGAAAGGGCAACCGAATGATTCTCG,0.557
8,GGAACGAGGGCAAGCTGATAGCAGAGTTTGATGG,3.83
9,CCGACTGGGGCACGGTTACCATAACGCACAGCCA,3.83
10,GCAGACAGGTGGAACGCAGGTAACTCAGGGTGGC,-0.523
11,AGAATGAGGCTATACGTAGATCAGGGAAGAAAGT,1.49
12,CCAGACAGGTGAGAAGGTACCTCAGCCTCGATTA,0.836
13,GCTAGCAGGCCATTTGCGTCACTCAATGACGGGC,1.06
14,ATCGAAAGTTCGACGAGGTGAGTATACACCGTTT,-0.191
15,CCTCAGAGGACAACAGGAGGTCAGAGCTGCCAGA,0.559
16,CGTCAAAGTTCAACTAAGGTAACGTACAGCACGC,0.621
17,GAAACAGGGTCAAGGCCAGAGTACGCGTATTGAT,4.14
18,GCTTGTAGATCAAGGTTAAGAACGACTAAGCTAA,1.08
19,TCTTGTAGATCAAAGGTTAAGAATGCCGAAGCCT,2.34
20,GCTTGTAGTTCAAGGTTAAGAAAGACTAAGCTAA,-0.00904

# System: PPARg:RXRa IVT, anti-PPARg (NR concentration 270 nM, RXRa partner concentration 90 nM)
# Assay: as above
# Method in brief: as §1
row,Sequence,PBM binding z-score
1,ATCGAAAGGTCGACGAGGTGAATATACACCGTTT,2.07
2,CGTCCTAGGTCAAGGTCAGTGAAAGAGACTCGAA,4.08
3,CTCGAAAGGTCGTGCTCAGGTGAGCATACCAAAC,2.31
4,ATCGAAAGGTCGAAGGTGAGTATACCCACCCGAA,2.38
5,CCGGCTGGGGCAGAAAGGTTACCATACCATCCGG,-0.138
6,AGAATGAGGTTATTAAGACCAGGGAATTGCGGTC,2.43
7,ATCGAACGGTCGAAGGTGAGTATACCCACCCGAA,0.443
8,CATACAGGGTCAGCTAGGCAAGAGTAGGGACGGC,2.27
9,AGAATGAGGTTAAGATCAGGGAAACAGAATACAT,2.83
10,ACAGACAGGTGAGGGAAGGTAACTCAGCTGGACG,0.747
11,GCTAGTTGGTCAGTAGAAGGTCACACACCGGTCG,2.07
12,CCAGACAGGTGAGAAGGCAACTCAGCCTCGATTA,0.413
13,ATCTCTAGGTAAAGTTCCGTGAAAGATCGATAGA,1.76
14,TCTAGTTGGTCACGGAGGTCACGCACGACGGGTA,4.62
15,TTACCATGGTGAAAGGTCGTTGATGCACGCCTTG,2.89
16,CGAACTAGGTCATTGACAGGACATTGAATAGTAA,8.23
17,GGAACGAGGGCAAGTAGATAGCAGAGTTTGATGG,2.59
18,AGAACGAGGGCACGCTGAGTTGATCGCAGAGTAG,4.13
19,CATCCAGGGTCAGCTAGGCCAGAGTAGGGACGGC,2.52
20,CCGAGTAGGTTATGGGGAATTCAGGCAACGGTGA,2.6

row,Sequence,PBM binding z-score
1,ACTCGGAGGACAAAGGTCGGAGCTACGCCAGTGA,1.75
2,GGAACGAGGGCAAAGTTGACAGCATCTGTCGACG,4.82
3,TCTTGTTGATCAAGCAGGTTAAGAAAGCCTGAGT,0.182
4,CCGAGTAGGTTATGGGGCCTTCAGGCAACGGTGA,2.85
5,TCTCGGAGGACGCGAAAGGTCAGAGCTCGACATC,0.996
6,TAGCCTAGGTCAGATTGGGCCAGTATACGCTATA,1.47
7,GATATTAGTTGAAAGGGCAACCGAATGATTCTCG,1.16
8,GGAACGAGGGCAAGCTGATAGCAGAGTTTGATGG,2.53
9,CCGACTGGGGCACGGTTACCATAACGCACAGCCA,4.42
10,GCAGACAGGTGGAACGCAGGTAACTCAGGGTGGC,-0.717
11,AGAATGAGGCTATACGTAGATCAGGGAAGAAAGT,0.333
12,CCAGACAGGTGAGAAGGTACCTCAGCCTCGATTA,0.42
13,GCTAGCAGGCCATTTGCGTCACTCAATGACGGGC,-0.0589
14,ATCGAAAGTTCGACGAGGTGAGTATACACCGTTT,0.687
15,CCTCAGAGGACAACAGGAGGTCAGAGCTGCCAGA,0.422
16,CGTCAAAGTTCAACTAAGGTAACGTACAGCACGC,2.54
17,GAAACAGGGTCAAGGCCAGAGTACGCGTATTGAT,5.29
18,GCTTGTAGATCAAGGTTAAGAACGACTAAGCTAA,1.15
19,TCTTGTAGATCAAAGGTTAAGAATGCCGAAGCCT,3.51
20,GCTTGTAGTTCAAGGTTAAGAAAGACTAAGCTAA,0.825
